Results filed as inconclusive are left out. A number with no mark means an inactive call. Active and inactive are the calls of the source. The call rests on the fitted dose curve; in most records, active means well fitted curve in the direction sought with a large enough effect; inconclusive means small, poorly fitted or top-dose-only effect, or another doubt; inactive means no such curve, though single readings can be large; an effect the other way counts as inactive or inconclusive.

The subject of one test is Hek293T. Kind of test: Primary qHTS to identify gynecologic anti-cancer compounds using libraries of approved drugs and bioactive compounds (AID 1345084). Further: nearly all actives have a fitted effect of over 55% in size. As to conditions: Gynecologic cancer cell panel viability, ATPlite luminescence, 48 h, control line for the selectivity index; series mostly up to 57.5 µM. An outline of the steps: (§1)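 ATP-based viability (ATPlite), 1,000 cells/well, 16 h pre-incubation, 48 h compound at 37 C, 5% CO2, 15 min RT before read.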
For orientation: qHTS replaces the single test concentration by a dilution series.

For another test, the system named is JEG-3. The description is as above. As to conditions: Gynecologic cancer cell panel viability, ATPlite luminescence, 48 h; series mostly up to 57.5 µM. An outline of the steps:
as §1
A general note: Cellular ATP, detected with luciferase, serves as a proxy for viable cell number.

The next test concerns OV90. Described as above. As to conditions: Gynecologic cancer cell panel viability, ATPlite luminescence, 48 h; series mostly up to 57.5 µM. An outline of the steps: as §1
Another test relates to PA-1. The test is described as above. To be noted: Gynecologic cancer cell panel viability, ATPlite luminescence, 48 h; series mostly up to 57.5 µM. In a few lines: as §1
A further test has as its system SKOV3. The description is as above. To be noted: Gynecologic cancer cell panel viability, ATPlite luminescence, 48 h; series mostly up to 57.5 µM. An outline of the steps:
as §1

The next test has as its system Tov-21-G. Described as above. To be noted: Gynecologic cancer cell panel viability, ATPlite luminescence, 48 h; series mostly up to 57.5 µM. An outline of the steps: as §1
The test system of a further test is Tov112D. Described as above. As to conditions: Gynecologic cancer cell panel viability, ATPlite luminescence, 48 h; series mostly up to 57.5 µM. In a few lines: as §1
A short description of test [1]: Drug repurposing screens with cells derived from glioblastoma tumor samples (AID 1345199). Further: nearly all actives have a fitted effect of over 40% in size. Further: potency means the concentration at half of the fitted maximal effect. As to conditions: GBM patient neurospheres viability, ATP luminescence, 48 h. An outline of the steps: (§2)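 Primary testing used CD133+ neurospheres from four GBM patients, seven concentrations, 48 h exposure and ATP-based viability; confirmation added three slower-growing patient lines.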

The next test relates to astro. The test is described as above. To be noted: viability, ATP luminescence, 48 h; series mostly up to 45.9 µM. An outline of the steps:
as §2

Where [2] appears, read: at 45.9 µM (top of the series), tumour line B.
[3] abbreviates: at 45.9 µM (top of the series), tumour line D.
Where [4] appears, read: at 46.1 µM (top of the series), tumour line C.
[5] abbreviates: at 20 µM (top of the series), tumour line C.
The mark [6] stands for this setting: at 21.2 µM (top of the series), tumour line B.
Where [7] appears, read: at 46 µM (top of the series), tumour line A.
On the % scale 0 is the no-effect control and ±100 the full control effect.

In the case of `COc1ccc(CCN(C)CCCN2CCc3cc(OC)c(OC)cc3CC2=O)cc1OC`, the Potency entry with Hek293T, with JEG-3, in the test with OV90, with PA-1, with SKOV3 and in the test with Tov-21-G was “inactive” throughout. For the same molecule, the Potency result in the test with Tov112D and in the test on astro was “inactive” throughout. Moreover, the values for the activity, negative = cell killing in [1] (setting [2]), in test [1] (setting [3]) and in test [1] (setting [4]) were -2.1%, -12.6% and -18%, respectively. Besides, the Potency in [1] (tumour line A) is 28.2 µM (active).

Regarding `CCCc1ncc(C[n+]2ccccc2C)c(N)n1`, the Potency result in the test on Hek293T, in the test on JEG-3, in the test on OV90, in the test with PA-1, in the test with SKOV3 and with Tov-21-G was “inactive” throughout. Also, the Potency entry in the test on Tov112D and in the test with astro was “inactive” throughout. In addition, the activity, negative = cell killing was 11.7% in [1] (setting [5]); -1.46% in [1] (setting [6]); -1.64% in test [1] (at 21.2 µM (top of the series), tumour line D); -22.4% in [1] (at 21.3 µM (top of the series), tumour line A).

For the molecule `CCCCCCCCCCCCCCC[C@H](O)[C@@H](N)CO`, the Potency result in the test with Hek293T, with JEG-3, in the test on OV90, in the test on PA-1, in the test with SKOV3 and in the test with Tov-21-G was “inactive” in each case. In addition, the Potency result in the test on Tov112D was “inactive”.

For the molecule `C=C1c2cccc(O)c2C(O)=C2C(=O)[C@]3(O)C(O)=C(C(N)=O)C(=O)[C@@H](N(C)C)[C@@H]3[C@@H](O)[C@H]12`, the Potency entry in the test on Hek293T, in the test with JEG-3, with OV90, in the test with PA-1, in the test with SKOV3 and with Tov-21-G was “inactive” throughout. Further, the Potency entry in the test with Tov112D is “inactive”. The activity, negative = cell killing is -24.5% in test [1] (setting [5]) and -7.73% in test [1] (setting [6]).

Regarding `CC(=O)N[C@@H](CCC(=O)O)C(=O)O`, the Potency result with Hek293T, with JEG-3, in the test with OV90, in the test with PA-1, in the test with SKOV3 and with Tov-21-G was “inactive” each time. Also, the Potency entry in the test with Tov112D and in the test with astro was “inactive” each time. For the same molecule, the activity, negative = cell killing in test [1] (setting [2]) is 2.35%; in test [1] (setting [3]) it was -7.45%; in test [1] (setting [7]) it was -9.15%; in test [1] (setting [4]), -3.96%.

With `Clc1cccc(C(c2ccc3nc[nH]c3c2)n2ccnc2)c1` (configuration not stated), the Potency result with Hek293T, in the test with JEG-3, with OV90, with PA-1, in the test on SKOV3 and in the test on Tov-21-G was “inactive” throughout. The Potency result in the test with Tov112D is “inactive”.

Regarding `CC(C)[C@@H]1CC[C@@H](C)CC1=O`, the Potency result in the test on Hek293T, in the test on JEG-3, in the test on OV90, in the test with PA-1, in the test on SKOV3 and with Tov-21-G was “inactive” throughout. Also, the Potency result with Tov112D and in the test on astro was “inactive” throughout. Further, the activity, negative = cell killing in test [1] (setting [2]) is -6.28%; in [1] (setting [3]), -8.45%; in [1] (setting [7]), -24.9%; in test [1] (setting [4]) it was -8.42%.

`c1ccc(-c2nc[nH]c2-c2ccccc2)cc1`: the Potency result in the test with Hek293T, in the test on JEG-3, with OV90, in the test with PA-1, in the test with SKOV3 and with Tov-21-G was “inactive” in each case. Further, the Potency entry with Tov112D was “inactive”. Further, the activity, negative = cell killing in [1] (setting [2]) is -16.2%.

Regarding `O=C(O)CCNC(=O)c1ccccc1`, the Potency entry in the test on Hek293T, with JEG-3, in the test with OV90, with PA-1, in the test on SKOV3 and in the test with Tov-21-G was “inactive” in each case. Moreover, in the test on Tov112D, the Potency entry is “inactive”. Further, the activity, negative = cell killing in [1] (setting [2]) is -3.69%; in test [1] (setting [3]) it was -10.8%; in test [1] (setting [7]), -25.4%; in test [1] (setting [4]) it was -11.5%.

Take `CN(CCCN1c2ccccc2CCc2ccccc21)CC(=O)c1ccc(Cl)cc1`: the Potency entry in the test with Hek293T, in the test on JEG-3, in the test on OV90, in the test on PA-1, in the test on SKOV3 and with Tov-21-G was “inactive” throughout. The Potency result with Tov112D is “inactive”.

For the molecule `Cc1cc2c(OCC(CNC(C)(C)C)OC(=O)c3ccccc3)cccc2[nH]1` (configuration not stated), the Potency entry in the test with Hek293T, in the test on JEG-3, in the test on OV90, with PA-1, with SKOV3 and in the test with Tov-21-G was “inactive” throughout. Besides, the Potency entry in the test with Tov112D was “inactive”. In addition, the figures for the activity, negative = cell killing in test [1] (setting [2]), in test [1] (setting [3]) and in test [1] (setting [4]) were -19.3%, -5.62% and -10.8%, respectively.

As for `C=C[C@@]1(C)CC(=O)[C@]2(O)[C@@]3(C)[C@@H](O)CCC(C)(C)[C@@H]3[C@H](O)[C@H](OC(C)=O)[C@@]2(C)O1`, the Potency entry in the test on Hek293T, in the test with JEG-3, in the test on OV90, in the test with PA-1, with SKOV3 and in the test with Tov-21-G was “inactive” each time. Also, in the test on Tov112D, the Potency entry was “inactive”. The activity, negative = cell killing in test [1] (setting [2]) was 7.18%; in test [1] (setting [4]), -36.3%.

Consider `CC(=O)Nc1ccc(S(=O)(=O)Nc2ccc([N+](=O)[O-])cc2)cc1`, for which the Potency result with Hek293T, in the test on JEG-3, in the test with OV90, in the test on PA-1, with SKOV3 and with Tov-21-G was “inactive” throughout. Besides, the Potency entry in the test with Tov112D is “inactive”. In addition, the activity, negative = cell killing in test [1] (setting [2]) is -8.95%; in test [1] (setting [3]) it was -28.3%; in [1] (setting [4]), 10.9%.

`CC(=O)O[C@]1(C(C)=O)CC[C@H]2[C@@H]3C=C(Cl)C4=CC(=O)CC[C@]4(C)[C@H]3CC[C@@]21C`: the Potency entry with Hek293T, in the test with JEG-3, with OV90, in the test on PA-1, in the test with SKOV3 and in the test with Tov-21-G was “inactive” in each case. Also, the Potency entry in the test with Tov112D is “inactive”. In addition, the activity, negative = cell killing in test [1] (setting [2]) was -21.1%.

`CC(=O)Nc1ccc(CC(=O)O)cc1`: the Potency result in the test with Hek293T, with JEG-3, in the test on OV90, in the test with PA-1, with SKOV3 and in the test on Tov-21-G was “inactive” throughout. In addition, the Potency entry in the test on Tov112D and with astro was “inactive” in each case. Moreover, the activity, negative = cell killing in test [1] (setting [2]) is 0.59%; in test [1] (setting [3]), -5.02%; in [1] (setting [7]), -20.1%; in test [1] (setting [4]), 3.56%.

Regarding `C#C[C@]1(O)CC[C@H]2[C@@H]3CCc4cc(OC)ccc4[C@H]3CC[C@@]21C`, the Potency result with Hek293T, in the test on JEG-3, in the test on OV90, in the test on PA-1, in the test with SKOV3 and in the test on Tov-21-G was “inactive” throughout. Moreover, in the test with Tov112D, the Potency result was “inactive”. Moreover, the activity, negative = cell killing in test [1] (setting [2]) is -27.2%; in test [1] (setting [4]), -5.96%. The Potency in test [1] (tumour line A) is 39.8 µM (active).

Turning to `CCOc1cc(OCC)c(C(=O)CCC(=O)O)cc1OCC`, the Potency result in the test with Hek293T, in the test on JEG-3, in the test with OV90, in the test on PA-1, in the test on SKOV3 and with Tov-21-G was “inactive” throughout. Further, in the test with Tov112D, the Potency result was “inactive”. In addition, the activity, negative = cell killing is -2.96% in test [1] (setting [2]), -2.05% in test [1] (setting [3]), -23.5% in test [1] (setting [7]) and -10.2% in test [1] (setting [4]).

For the origin of these results see PubChem BioAssay (NCATS).
